Several values for one entry are separate records, joined by “and”; a condition that tells them apart may be missing. Identical values can stand only once. Activity calls are given as the source filed them. Unless noted, the call rests on the fitted dose curve; in most records, active means well fitted curve in the direction sought with a large enough effect; inconclusive means small, poorly fitted or top-dose-only effect, or another doubt; inactive means no such curve, though single readings can be large; an effect the other way counts as inactive or inconclusive.
Tests used:
[1] = Cell Viability - LYMP2-009 (AID 968); further: potency means the concentration at half of the fitted maximal effect; nearly all actives have a fitted effect of over 55% in size
[2] = Cell Viability - LYMP2-011 (AID 969); further: potency means the concentration at half of the fitted maximal effect; nearly all actives have a fitted effect of over 60% in size
Outline: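 Acute toxicity is scored as a concentration-dependent drop in intracellular ATP of a human lymphoblastoid line after 24 hr treatment. Values are AC50s modeled with the Hill equation.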

[3] = Cell Viability - LYMP2-013 (AID 970); further: potency means the concentration at half of the fitted maximal effect; nearly all actives have a fitted effect of over 55% in size
Outline: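 Acute toxicity was measured in human lymphoblastoid cells (2500/well) exposed to compound titrations for 24 hr, with ATP luminescence (CellTiter-Glo) as read-out and AC50 fitted by Hill equation.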

[4] = Cell Viability - LYMP2-015 (AID 971); further: potency means the concentration at half of the fitted maximal effect; nearly all actives have a fitted effect of over 55% in size
Outline: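 Acute toxicity was scored as a concentration-dependent drop in intracellular ATP in lymphoblastoid cells after 24 hr compound exposure in complete medium. Detection used CellTiter-Glo luciferase luminescence.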

[5] = Cell Viability - LYMP2-017 (AID 972); further: potency means the concentration at half of the fitted maximal effect; nearly all actives have a fitted effect of over 55% in size
Outline: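 Steps: plate 2500 lymphoblastoid cells per well; incubate 5 hr at 37 C; add compound across a concentration series and incubate 24 hr at 37 C; add CellTiter-Glo and read luminescence after 30 min at room temperature; fit Hill curves for AC50.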

[6] = Cell Viability - LYMP2-019 (AID 973)
Outline: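 Cells plated at 2500/well and allowed 5 hr at 37 C before compound addition. After 24 hr incubation, CellTiter-Glo reagent was added, plates sat 30 min at room temperature, and luminescence was recorded.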

[7] = Cell Viability - LYMP2-021 (AID 974)
Outline: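 Concentration-response cytotoxicity in a human lymphoblastoid line: 24 hr treatment at 37 C in complete culture medium, tetraoctylammonium bromide as positive control, luminescent ATP quantitation as viability measure.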

[8] = Cell Viability - LYMP2-023 (AID 975)
Outline: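 Concentration-dependent drop in intracellular ATP measures acute cytotoxicity in a human lymphoblastoid line treated for 24 hours in complete culture medium. AC50 values are taken from Hill-equation fits of qHTS data.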

[9] = Cell Viability - LYMP2-002 (AID 977); further: potency means the concentration at half of the fitted maximal effect
Outline: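 Cytotoxicity is scored as concentration-dependent loss of cellular ATP in a human lymphoblastoid line after 24 hr compound treatment at 37 C. AC50 is obtained by modelling concentration-response data with the Hill equation.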

[10] = Cell Viability - LYMP2-006 (AID 978); further: potency means the concentration at half of the fitted maximal effect; nearly all actives have a fitted effect of over 60% in size
Outline: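 Potency values are Hill-fit AC50s for decreases in intracellular ATP (CellTiter-Glo luminescence). LYMP2-006 lymphoblastoid cells, 2500 per well, were exposed to compound in complete culture medium for 24 hr at 37 C.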

[11] = Cell Viability - LYMP2-007 (AID 979);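 further: potency means the concentration at half of the fitted maximal effect; cells exposed to compound for 24 h before reading; nearly all actives have a fitted effect of over 60% in size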
Outline: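 Acute toxicity is scored as a concentration-dependent fall in intracellular ATP in human lymphoblastoid cells treated 24 hr at 37 C, measured by luciferase luminescence; Hill-equation modelling yields AC50.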

[12] = Cell Viability - LYMP2-008 (AID 980); further: potency means the concentration at half of the fitted maximal effect; nearly all actives have a fitted effect of over 60% in size
Outline: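 Acute cytotoxicity is scored as concentration-dependent loss of cellular ATP in a human lymphoblastoid line after 24 hr treatment at 37 C. ATP is quantified by luciferase luminescence.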

[13] = Cell Viability - LYMP2-012 (AID 982)
[14] = Cell Viability - LYMP2-014 (AID 983); further: potency means the concentration at half of the fitted maximal effect; nearly all actives have a fitted effect of over 50% in size
Outline: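 Decrease in intracellular ATP after 24 hr treatment at 37 C, measured by luciferase luminescence, indicated cytotoxicity. Concentration-response data were fitted with the standard Hill equation to give AC50.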

[15] = Cell Viability - LYMP2-016 (AID 984)
Outline: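 Cytotoxicity was scored by luminescent ATP content (CellTiter-Glo) after 24 h compound exposure at 37 C of a human lymphoblastoid line at 2500 cells/well. Concentration-response data were fitted to the Hill equation for AC50.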

[16] = Cell Viability - LYMP2-018 (AID 985);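 further: potency means the concentration at half of the fitted maximal effect; compound exposure lasted 24 hr at 37 °C; nearly all actives have a fitted effect of over 50% in size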
Outline: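 Acute cytotoxicity is scored as a concentration-dependent drop in intracellular ATP after 24 hr exposure of the lymphoblastoid line in complete culture medium, measured by luciferase luminescence. Potency is expressed as AC50 from Hill modelling.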

[17] = Cell Viability - LYMP2-020 (AID 986)
Outline: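 Acute cytotoxicity in a human lymphoblastoid line is scored as a concentration-dependent fall in cellular ATP after 24 hr at 37 C in complete medium. The positive control is tetraoctylammonium bromide, and potency is given as Hill-fit AC50.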

[18] = Cell Viability - LYMP2-022 (AID 987)
Outline: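 Acute toxicity in a human lymphoblastoid line is scored as decreased intracellular ATP after 24 hr compound treatment at 37 C. ATP is measured by CellTiter-Glo luminescence; curves are fitted with the Hill equation to give AC50.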

[19] = Cell Viability - LYMP2-024 (AID 988)
Outline: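 Acute toxicity is measured as concentration-dependent loss of intracellular ATP in a human lymphoblastoid line treated 24 hours at 37 C. Luciferase luminescence quantifies ATP; AC50 values come from standard Hill-equation modelling.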

[20] = Cell Viability - LYMP2-026 (AID 989); further: potency means the concentration at half of the fitted maximal effect; nearly all actives have a fitted effect of over 50% in size
Outline: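 Concentration-dependent loss of intracellular ATP in human lymphoblastoid cells after 24 hr at 37 C, quantified by luciferase luminescence. AC50 derived from standard Hill equation.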

[21] = Cell Viability - LYMP1-002 - Assay at 24 hr (AID 993); further: potency means the concentration at half of the fitted maximal effect
Outline: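 qHTS, LYMP1-002 lymphoblastoid, 24 h cpd, 37 C, CellTiter-Glo ATP luminescence; AC50 via Hill eq.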

[22] = Cell Viability - LYMP1-002 - Assay at 40 hr (AID 994)
Outline: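 Viability in the human lymphoblastoid line was measured as intracellular ATP via CellTiter-Glo after 40 hr compound exposure. Tetraoctylammonium bromide served as positive control.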

[23] = molecular target: Estrogen receptor (Homo sapiens) (UniProt P03372); assay: qHTS assay for small molecule antagonists of estrogen receptor alpha signaling (AID 588513; active means well fitted curve in the direction sought with a large enough effect in the signal ratio, with a control signal flat, not every such curve was filed as active; inconclusive means small, poorly fitted or top-dose-only effect, or effect the other way, or a change in a side signal; inactive means no such curve, though single readings can be large or run the other way; the % refers to the signal ratio; further: potency means the concentration at half of the fitted maximal effect)
Chain of Estrogen receptor (Homo sapiens) (P03372 whole entry, looked up): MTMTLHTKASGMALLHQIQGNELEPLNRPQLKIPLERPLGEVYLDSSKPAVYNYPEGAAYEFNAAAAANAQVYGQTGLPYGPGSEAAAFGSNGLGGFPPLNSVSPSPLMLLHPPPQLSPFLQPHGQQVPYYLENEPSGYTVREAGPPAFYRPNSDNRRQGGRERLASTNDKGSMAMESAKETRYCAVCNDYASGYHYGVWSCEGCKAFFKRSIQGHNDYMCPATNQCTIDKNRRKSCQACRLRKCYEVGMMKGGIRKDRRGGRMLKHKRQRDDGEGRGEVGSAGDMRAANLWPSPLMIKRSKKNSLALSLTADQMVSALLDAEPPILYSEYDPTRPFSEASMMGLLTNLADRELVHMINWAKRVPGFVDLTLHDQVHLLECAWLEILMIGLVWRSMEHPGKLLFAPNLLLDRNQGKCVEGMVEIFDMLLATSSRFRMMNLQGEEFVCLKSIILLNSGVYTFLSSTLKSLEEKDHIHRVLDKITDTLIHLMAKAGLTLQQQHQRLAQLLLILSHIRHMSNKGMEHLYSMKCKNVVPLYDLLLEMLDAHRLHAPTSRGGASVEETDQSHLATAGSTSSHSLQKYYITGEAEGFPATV
Outline: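 Antagonist mode: inhibition of 0.5 nM 17-beta-estradiol-driven beta-lactamase reporter in HEK 293 ER-alpha-UAS-bla cells, 18 h at 37C, CCF4 readout after 2 h at RT. Normalised to estradiol and DMSO; titration fitted to Hill.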

[24] = molecular target: Estrogen receptor (Homo sapiens) (UniProt P03372); assay: qHTS assay for small molecule agonists of estrogen receptor alpha signaling (AID 588514; calls by dose curve;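 further: 0% = vehicle only and 100% = reference agonist; nearly all actives have a fitted effect of over 70% in size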)
Outline: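 Reporter-gene assay. […] controls beta-lactamase in HEK 293 GripTite cells; after 18 hrs with compound, CCF4 substrate is added for 2 hrs and fluorescence is read.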

[25] = molecular target: Bile acid receptor (Homo sapiens) (UniProt Q96RI1); assay: qHTS assay for small molecule agonists of farnesoid X receptor signaling (AID 588527; calls by dose curve;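 further: series mostly up to about 77 µM; 0% = vehicle basal and 100% = reference agonist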); conditions: HEK293T FXR-UAS-bla, beta-lactamase ratio, 16 h; activation: active compounds read high
Chain of Bile acid receptor (Homo sapiens) (Q96RI1 whole entry, looked up): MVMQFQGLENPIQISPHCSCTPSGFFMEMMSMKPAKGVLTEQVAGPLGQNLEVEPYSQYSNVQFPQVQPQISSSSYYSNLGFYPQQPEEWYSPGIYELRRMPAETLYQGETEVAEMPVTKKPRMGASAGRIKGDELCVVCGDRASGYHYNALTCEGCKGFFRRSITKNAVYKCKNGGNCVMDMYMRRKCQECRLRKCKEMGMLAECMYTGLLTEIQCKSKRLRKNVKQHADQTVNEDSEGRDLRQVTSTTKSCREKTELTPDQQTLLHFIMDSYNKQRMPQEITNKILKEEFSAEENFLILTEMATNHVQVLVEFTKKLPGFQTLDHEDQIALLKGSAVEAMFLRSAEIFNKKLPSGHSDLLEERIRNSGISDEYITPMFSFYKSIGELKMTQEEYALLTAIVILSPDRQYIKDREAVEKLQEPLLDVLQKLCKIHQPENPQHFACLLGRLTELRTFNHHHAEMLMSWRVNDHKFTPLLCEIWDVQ
Outline: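 Quantitative HTS used FXR-UAS-bla HEK293T cells with 16 h compound incubation at 37 C. EC50 values came from concentration-response curves normalized to chenodeoxycholic acid.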

[26] = molecular target: Glucocorticoid receptor (Homo sapiens) (UniProt P04150); assay: qHTS assay for small molecule antagonists of glucocorticoid receptor signaling (AID 588533; active means well fitted inhibition curve with a large enough effect in the signal ratio, with a control signal flat, not every such curve was filed as active; inconclusive means small, poorly fitted or top-dose-only effect, or effect the other way, or a change in a side signal; the % refers to the signal ratio;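 further: cells stimulated with 2 nM dexamethasone as agonist; on the % scale 0 is the no-effect control and ±100 the full control effect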)
Chain of Glucocorticoid receptor (Homo sapiens) (P04150 whole entry, looked up): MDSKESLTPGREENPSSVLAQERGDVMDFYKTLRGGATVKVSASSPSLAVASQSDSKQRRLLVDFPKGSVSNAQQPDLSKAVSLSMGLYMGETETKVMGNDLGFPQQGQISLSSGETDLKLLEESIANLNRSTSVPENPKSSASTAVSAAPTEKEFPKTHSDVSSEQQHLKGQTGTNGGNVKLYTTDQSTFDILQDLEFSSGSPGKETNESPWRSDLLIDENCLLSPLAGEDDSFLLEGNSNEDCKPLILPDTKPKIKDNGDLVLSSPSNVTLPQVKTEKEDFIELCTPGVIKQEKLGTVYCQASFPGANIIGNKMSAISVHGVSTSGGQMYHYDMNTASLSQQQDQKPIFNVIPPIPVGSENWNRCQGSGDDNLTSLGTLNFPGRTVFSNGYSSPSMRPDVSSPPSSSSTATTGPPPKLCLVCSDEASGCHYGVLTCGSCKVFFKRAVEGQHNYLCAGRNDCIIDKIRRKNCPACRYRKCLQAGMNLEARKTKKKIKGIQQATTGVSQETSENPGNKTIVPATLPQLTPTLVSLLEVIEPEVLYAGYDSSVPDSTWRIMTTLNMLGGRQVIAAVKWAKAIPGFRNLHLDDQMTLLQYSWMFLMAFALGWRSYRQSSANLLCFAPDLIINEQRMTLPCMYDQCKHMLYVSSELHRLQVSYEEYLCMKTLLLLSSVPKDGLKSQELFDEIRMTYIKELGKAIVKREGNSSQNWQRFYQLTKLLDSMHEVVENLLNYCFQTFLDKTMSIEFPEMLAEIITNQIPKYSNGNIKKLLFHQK
Outline: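 Antagonist-mode qHTS: compound titrations added to GRE-bla HeLa cells, then dexamethasone 2 nM final; 18 h, 37 C. CCF4 FRET fluorescence normalized to dexamethasone and DMSO; IC50 from Hill fit.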

[27] = molecular target: Peroxisome proliferator-activated receptor delta (Homo sapiens) (UniProt Q03181); assay: qHTS assay for small molecule agonists of peroxisome proliferator-activated receptor delta signaling (AID 588534; calls by dose curve;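 further: 0% = DMSO basal wells and 100% = positive control agonist at 10 µM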)
Chain of Peroxisome proliferator-activated receptor delta (Homo sapiens) (Q03181 whole entry, looked up): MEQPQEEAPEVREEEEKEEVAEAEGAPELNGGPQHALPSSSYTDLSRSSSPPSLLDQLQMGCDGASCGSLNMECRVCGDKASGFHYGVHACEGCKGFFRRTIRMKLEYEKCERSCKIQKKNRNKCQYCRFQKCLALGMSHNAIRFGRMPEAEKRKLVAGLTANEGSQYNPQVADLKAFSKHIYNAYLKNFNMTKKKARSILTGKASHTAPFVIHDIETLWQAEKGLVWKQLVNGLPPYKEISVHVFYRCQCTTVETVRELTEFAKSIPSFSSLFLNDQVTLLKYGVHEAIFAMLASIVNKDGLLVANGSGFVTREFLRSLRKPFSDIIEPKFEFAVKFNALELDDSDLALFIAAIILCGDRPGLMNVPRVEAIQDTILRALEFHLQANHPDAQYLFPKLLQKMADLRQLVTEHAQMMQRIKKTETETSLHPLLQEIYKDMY
Outline: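 Reporter cells were plated and held 5 hrs at 37 C before compounds were added. After 18 hrs at 37 C, CCF4 dye was loaded for 2 hrs at RT and fluorescence measured.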

[28] = molecular target: Peroxisome proliferator-activated receptor gamma (Homo sapiens) (UniProt P37231); assay: qHTS assay for small molecule agonists of peroxisome proliferator-activated receptor gamma signaling (AID 588536; active means well fitted curve in the direction sought with a large enough effect in the signal ratio, with a control signal flat, not every such curve was filed as active; inconclusive means small, poorly fitted or top-dose-only effect, or effect the other way, or a change in a side signal; inactive means no such curve, though single readings can be large or run the other way; the % refers to the signal ratio;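 further: 0% = DMSO basal wells and 100% = rosiglitazone at 2 µM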)
Chain of Peroxisome proliferator-activated receptor gamma (Homo sapiens) (P37231 whole entry, looked up): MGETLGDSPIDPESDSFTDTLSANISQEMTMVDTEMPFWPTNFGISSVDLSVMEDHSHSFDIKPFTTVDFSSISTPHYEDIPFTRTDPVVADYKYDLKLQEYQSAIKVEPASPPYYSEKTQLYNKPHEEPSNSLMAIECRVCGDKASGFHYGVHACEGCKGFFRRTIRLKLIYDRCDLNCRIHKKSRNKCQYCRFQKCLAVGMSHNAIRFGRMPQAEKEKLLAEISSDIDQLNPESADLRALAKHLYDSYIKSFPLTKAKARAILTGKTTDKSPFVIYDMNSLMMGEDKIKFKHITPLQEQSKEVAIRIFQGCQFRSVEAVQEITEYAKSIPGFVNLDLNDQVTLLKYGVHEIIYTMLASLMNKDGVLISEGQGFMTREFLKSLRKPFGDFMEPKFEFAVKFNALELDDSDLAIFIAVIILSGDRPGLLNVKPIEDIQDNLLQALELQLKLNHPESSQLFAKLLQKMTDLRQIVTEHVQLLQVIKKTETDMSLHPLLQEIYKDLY
Outline: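 HEK293 UAS-bla reporter line, 1% charcoal/dextran FBS; titration, 16 h, 37 C; CCF4 loading 2 h RT; fluorescence 460/530 nm. Normalized to rosiglitazone 2 uM = 100%, DMSO = 0%.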

[29] = molecular target: Vitamin D3 receptor (Homo sapiens) (UniProt P11473); assay: qHTS assay for small molecule antagonists of vitamin D receptor signaling (AID 588541; calls by dose curve; further: potency means the concentration at half of the fitted maximal effect)
Chain of Vitamin D3 receptor (Homo sapiens) (P11473 whole entry, looked up): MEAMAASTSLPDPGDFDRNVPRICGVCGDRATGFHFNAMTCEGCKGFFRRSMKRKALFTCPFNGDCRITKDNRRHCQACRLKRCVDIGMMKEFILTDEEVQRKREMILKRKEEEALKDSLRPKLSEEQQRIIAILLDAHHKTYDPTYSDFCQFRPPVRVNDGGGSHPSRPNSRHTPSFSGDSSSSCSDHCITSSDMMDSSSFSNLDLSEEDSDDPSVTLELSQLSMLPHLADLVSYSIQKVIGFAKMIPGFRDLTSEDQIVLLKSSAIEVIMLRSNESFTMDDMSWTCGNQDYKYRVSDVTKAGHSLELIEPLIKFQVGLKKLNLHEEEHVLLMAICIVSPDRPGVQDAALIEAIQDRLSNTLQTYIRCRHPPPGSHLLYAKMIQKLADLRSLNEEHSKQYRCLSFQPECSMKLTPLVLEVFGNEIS
Outline: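 Antagonist-mode beta-lactamase reporter assay: HEK293T VDR-UAS-bla cells were exposed to titrated compound alongside 1-alpha,25-dihydroxyvitamin D3 at 3 nM final for 16 h. Values were normalized to the 50 nM agonist control and DMSO basal, with IC50 and efficacy from Hill equation fits.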

[30] = molecular target: Thyroid hormone receptor beta (Homo sapiens) (UniProt P10828); assay: qHTS assay for small molecule agonists of thyroid hormone receptor beta signaling (AID 588545; calls by dose curve)
Chain of Thyroid hormone receptor beta (Homo sapiens) (P10828 whole entry, looked up): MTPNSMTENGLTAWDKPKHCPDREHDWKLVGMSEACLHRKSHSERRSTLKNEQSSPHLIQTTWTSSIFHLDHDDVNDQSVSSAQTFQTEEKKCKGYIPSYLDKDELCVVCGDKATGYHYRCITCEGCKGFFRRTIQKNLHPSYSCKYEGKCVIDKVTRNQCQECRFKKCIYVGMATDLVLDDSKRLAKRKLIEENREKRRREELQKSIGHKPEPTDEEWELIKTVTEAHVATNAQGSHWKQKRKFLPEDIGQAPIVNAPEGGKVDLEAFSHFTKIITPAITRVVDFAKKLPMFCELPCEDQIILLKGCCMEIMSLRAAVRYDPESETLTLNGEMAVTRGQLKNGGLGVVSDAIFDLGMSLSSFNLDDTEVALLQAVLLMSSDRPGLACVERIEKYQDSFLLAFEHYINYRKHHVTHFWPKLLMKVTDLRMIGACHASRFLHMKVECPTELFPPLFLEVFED
Outline: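 HEK 293 TR-UAS-bla; agonist mode; 18 hrs, 37 C; CCF4, ex 405/em 460 and 530 nm; norm. T3 10 nM = 100%, DMSO = 0%; Hill fit → EC50, efficacy.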

[31] = qHTS assay for small molecule agonists of the antioxidant response element (ARE) signaling pathway (AID 651741; active means well fitted activation curve with a large enough effect in the signal ratio; inconclusive means small, poorly fitted or top-dose-only effect, or effect the other way, or a change in a side signal; the % refers to the signal ratio; further: potency means the concentration at half of the fitted maximal effect)
Outline: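 Seeding 2,000 ARE-bla HepG2 cells per well preceded a 5 h incubation at 37 C/5% CO2 and a 16 h compound exposure at 37 C. Beta-lactamase reporter activity was then quantified by fluorescence after 2 h with LiveBLAzer B/G FRET substrate.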

[32] = qHTS assay for small molecule activators of the p53 signaling pathway (AID 651743; active means well fitted activation curve with a large enough effect in the signal ratio, not every such curve was filed as active; inconclusive means small, poorly fitted or top-dose-only effect, or a change in a side signal; the % refers to the signal ratio; further: series mostly up to about 92 µM; % of control where 0% means no effect); conditions: HCT-116 p53RE-bla, beta-lactamase FRET ratio, 16 h; activation: active compounds read high
Outline: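 Screen for p53 pathway agonists uses stably transfected p53RE-bla HCT-116 cells, 4,000 per well, treated 16 h at 37 C with compounds in DMSO.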

[33] = qHTS assay for small molecule activators of the nuclear factor-kappa B (NF-kB) signaling pathway (AID 651749; active means well fitted activation curve with a large enough effect in the signal ratio; inconclusive means small, poorly fitted or top-dose-only effect, or a change in a side signal; the % refers to the signal ratio; further: series mostly up to about 77 µM; % of control where 0% means no effect); conditions: NF-kB-bla ME-180 cells, beta-lactamase FRET ratio, 16 h; activation: active compounds read high
Outline: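 Stably transfected ME-180 line; NF-kB response element upstream of beta-lactamase. Treatment: compound or DMSO, 16 hr. Detection: fluorescent FRET substrate.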

[34] = qHTS assay for small molecule disruptors of the mitochondrial membrane potential - 5 hr assay (AID 651755; calls by dose curve; further: on the % scale 0 is the no-effect control and ±100 the full control effect; nearly all actives have a fitted effect of over 40% in size)
Outline: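 HepG2, 2,000 cells/well, overnight attach; cpd or DMSO 5 hr, 37C/5% CO2; Mito-MPS 30 min 37C; fluor 490/535 + 540/590 nm.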

[35] = molecular target: Tumor necrosis factor (Homo sapiens) (UniProt P01375); assay: qHTS assay to identify small molecules that stimulate Tumor Necrosis Factor-alpha (TNF-alpha) secretion (AID 651757; active means well fitted curve in the direction sought with a large enough effect in the signal ratio; inconclusive means small, poorly fitted or top-dose-only effect, or a change in a side signal; inactive means no such curve, though single readings can be large or run the other way; the % refers to the signal ratio; further: 0% is about no effect)
Chain of Tumor necrosis factor (Homo sapiens) (P01375 whole entry, looked up): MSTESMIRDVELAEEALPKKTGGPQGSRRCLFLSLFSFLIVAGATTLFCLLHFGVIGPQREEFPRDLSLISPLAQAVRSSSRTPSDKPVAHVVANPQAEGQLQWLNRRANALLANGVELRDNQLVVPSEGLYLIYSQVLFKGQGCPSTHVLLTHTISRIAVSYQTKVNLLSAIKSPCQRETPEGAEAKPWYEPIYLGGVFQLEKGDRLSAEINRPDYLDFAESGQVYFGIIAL
Outline: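 Secreted TNF-alpha from compound-treated THP-1 cells (17 hrs, 37 C) was quantified with a homogeneous time-resolved fluorescence antibody assay.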

[36] = qHTS assay for environmental chemicals that activate the Aryl hydrocarbon Receptor (AhR) signaling pathway (AID 651777); conditions: 1A2-DRE human hepatoma cells, luciferase, 24 h; activation: active compounds read high; further: % of control where 0% means no effect; nearly all actives have a fitted effect of over 15% in size
Outline: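 Human hepatoma 1A2-DRE cells, stably carrying a dioxin response element and CYP1A2 promoter driving luciferase, were exposed to compounds for 24 hr at 37 C and 5% CO2. Luciferase signal was then read after 30 min One-Glo at room temperature.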

[37] = molecular target: Peroxisome proliferator-activated receptor alpha (Homo sapiens) (UniProt Q07869); assay: qHTS assay for small molecule agonists of the peroxisome proliferator-activated receptor alpha (PPARalpha) signaling pathway (AID 651778); conditions: PathHunter PPARalpha complementation, chemiluminescence, 6 h; max response: active compounds read high; further: % of control where 0% means no effect
Chain of Peroxisome proliferator-activated receptor alpha (Homo sapiens) (Q07869 whole entry, looked up): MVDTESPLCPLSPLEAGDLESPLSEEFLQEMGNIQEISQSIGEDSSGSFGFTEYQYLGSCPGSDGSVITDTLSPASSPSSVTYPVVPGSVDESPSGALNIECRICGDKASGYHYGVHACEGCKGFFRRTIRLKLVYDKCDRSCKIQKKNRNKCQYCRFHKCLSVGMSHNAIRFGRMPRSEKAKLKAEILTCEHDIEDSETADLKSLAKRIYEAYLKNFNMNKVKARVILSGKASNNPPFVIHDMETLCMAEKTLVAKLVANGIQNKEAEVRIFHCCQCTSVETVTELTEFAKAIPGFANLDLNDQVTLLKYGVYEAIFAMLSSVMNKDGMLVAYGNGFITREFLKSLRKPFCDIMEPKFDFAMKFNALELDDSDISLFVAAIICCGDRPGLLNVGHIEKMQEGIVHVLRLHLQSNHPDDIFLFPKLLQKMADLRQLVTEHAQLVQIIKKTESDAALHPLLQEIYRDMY
Outline: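 Chemiluminescence from complemented enzyme reported PPARalpha activation in cells after 6 hr of compound treatment at 37 C. The detection reagent was incubated for 60 min at room temperature, and compounds were scored as agonists.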

[38] = molecular target: Nuclear receptor ROR-gamma (Homo sapiens) (UniProt P51449); assay: qHTS assay for small molecule antagonists of the retinoid-related orphan receptor gamma (ROR-gamma) signaling pathway (AID 651802)
Chain of Nuclear receptor ROR-gamma (Homo sapiens) (P51449 whole entry, looked up): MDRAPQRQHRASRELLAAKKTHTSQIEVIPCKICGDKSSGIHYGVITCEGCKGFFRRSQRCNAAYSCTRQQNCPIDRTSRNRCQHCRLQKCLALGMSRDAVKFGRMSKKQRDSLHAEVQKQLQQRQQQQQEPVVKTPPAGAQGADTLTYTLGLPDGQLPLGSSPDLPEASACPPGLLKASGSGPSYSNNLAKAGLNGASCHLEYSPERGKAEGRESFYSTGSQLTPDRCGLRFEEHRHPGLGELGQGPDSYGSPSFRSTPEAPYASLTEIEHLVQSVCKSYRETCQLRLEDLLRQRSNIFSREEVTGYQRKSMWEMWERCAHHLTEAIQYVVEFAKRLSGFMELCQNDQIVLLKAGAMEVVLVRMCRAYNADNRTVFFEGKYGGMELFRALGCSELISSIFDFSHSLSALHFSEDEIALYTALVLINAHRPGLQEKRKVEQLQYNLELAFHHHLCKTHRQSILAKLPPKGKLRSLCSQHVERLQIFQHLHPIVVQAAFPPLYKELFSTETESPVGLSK
Outline: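 Antagonism is scored as a fall in luminescence from a RORE-luciferase reporter in CHO cells expressing ROR under a TET-inducible promoter, measured 16hr after doxycycline induction in the presence of compound.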

[39] = qHTS assay for small molecule agonists of the antioxidant response element (ARE) signaling pathway measured by Nrf2-dependant transcriptional activity - cell viability counter screen (AID 720653; active means well fitted curve in the direction sought with a large enough effect in the repeat runs; inconclusive means weak or mixed curves; inactive means no such curve, though single readings can be large; an effect the other way counts as inactive or inconclusive; further: potency means the concentration at half of the fitted maximal effect); conditions: ARE-bla HepG2 viability, CellTiter-Glo ATP luminescence, 16 h; max response: active compounds read low
Outline: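 Cytotoxicity counter screen: intracellular ATP quantified by CellTiter-Glo luminescence in the same ARE-bla HepG2 plates, after 16 h compound exposure and a 2 h beta-lactamase substrate step.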

[40] = qHTS assay for cell viability of the p53RE-bla HCT-116 cell line (AID 743292)
Outline: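 CellSensor p53RE-bla HCT-116 cells, 4,000/well, preincubated 5 h at 37 C, then exposed to compounds in DMSO for 16 h at 37 C. Viability read as CellTiter-Glo luminescence (intracellular ATP) after 30 min at room temperature.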

CCCCCCCCn1sccc1=O
inactive: Potency [24] | activation [25] 6.4% | Potency [26] | outcome [27] | Potency [28] | Potency [30] | activation [32] -5.11% | activation [33] -0.619% and -1.03% | Potency [34] | Potency [35] | activation [36] 1.42% and -3.52% | max response [37] -5.93% and -2.13% | Potency [40]
active: Potency [1] 5.01 µM | Potency [2] 6.31 µM | Potency [3] 15.8 µM | Potency [4] 3.16 µM | Potency [5] 3.98 µM | Potency [6] 3.98 µM | Potency [7] 3.98 µM | Potency [8] 6.31 µM | Potency [9] 6.31 µM | Potency [10] 7.94 µM | Potency [11] 2.51 µM | Potency [12] 7.94 µM | Potency [13] 3.98 µM | Potency [14] 10 µM | Potency [15] 6.31 µM | Potency [16] 5.01 µM | Potency [17] 3.98 µM | Potency [18] 2.51 µM | Potency [19] 2.51 µM | Potency [20] 3.98 µM | Potency [21] 12.6 µM | Potency [22] 15.8 µM | Potency [23] 14.1 µM [inconclusive] | Potency [29] 22.4 µM | Potency [31] 66.8 µM and 54.5 µM | Potency [38] 11.9 µM | Potency [39] 50.1 µM
